30 compounds from PubChem BioAssay AID720706 (Broad Institute, 2013) can be followed below.

Several values for one entry are separate records, joined by “and”; a condition that tells them apart may be missing. Equal values may be shown once. Screen size: about 350,000 compounds; about 5,500 (1.6%) were called active.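 How the source made its calls: active means significant combined selectivity score with lowered wild-type GFP, culture density cut under 30%, mutant RFP and density less affected; inactive means any of these conditions unmet.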 Shown is part of a subset that was picked to be rich in actives. Where a structure was tested more than once in an assay, its records may differ in their call.

The assay is described as follows: GFP drop in mixed WT/humanized-ribosome E. coli culture – GFP/RFP fluorescence, OD600, single point, bacterial rRNA inhibitor project, primary screen (AID 720706). Conditions: E. coli WT GFP vs humanized-ribosome RFP mutants, 24 h; GFP signal change (wild-type ribosome): stronger effect = lower value, DMSO median 0, no signal -100; OD600 change: measured here: OD600 growth, DMSO median 0, no signal -100; RFP signal change: measured here: RFP humanized mutant strains, DMSO median 0, no signal -100, concentration not given here.
With `C[C@@H]1CN([C@H](C)CO)C(=O)c2cc(NS(=O)(=O)c3ccccc3)ccc2O[C@H]1CN(C)S(=O)(=O)c1ccc(Cl)cc1`, the GFP signal change (wild-type ribosome) is -8.38% (inactive), the OD600 change is -11.5% and the RFP signal change was 2.44%.
The matching figures for `O=C(COC(=O)c1ccc([N+](=O)[O-])o1)NC12CC3CC(CC(C3)C1)C2`: -30.1% (active), 9.91% and 3.52%.
Regarding `Cc1ccc2nc(-c3ccc(NC(=O)CN(C)S(=O)(=O)c4ccccc4)cc3)sc2c1`, the GFP signal change (wild-type ribosome) was 6.45% (inactive), the OD600 change is 6.57% and the RFP signal change was -1.11%.
The matching figures for `O=C(/C=C\c1cn(-c2ccccc2)nc1-c1cccs1)N1CCOCC1`: -25.3% (active), -11.3% and -10.9%.
Turning to `C/C=C/c1ccc([C@@H]2[C@H](CO)N(CC3CCCC3)C23CN(C(=O)CC2CC2)C3)cc1`, the GFP signal change (wild-type ribosome) was -14.4% (inactive), the OD600 change is -40% and the RFP signal change was 32.6%.
The matching figures for `COc1ccc2c3c(n(C)c2c1)[C@@H](CO)N(C(=O)c1cnccn1)CC31CCN(C(C)=O)CC1`: 4.42% (inactive), 18.1% and -2.67%.
On the same counts, the results for `c1ccc(COc2nsnc2N2CCOCC2)cc1` are 0.165% (inactive), -14.3% and -6.39%.
The matching figures for `COc1ccc(NC(=O)Nc2cccc3c2O[C@@H](CN(C)S(=O)(=O)c2cn(C)cn2)[C@H](C)CN([C@@H](C)CO)C3=O)cc1`: -1.33% (inactive), -1.5% and -0.415%.
Take `CO[C@@H]1CN(C)C(=O)c2ccc(NS(=O)(=O)c3ccc(Cl)cc3)cc2OC[C@@H](C)N(C)C[C@@H]1C`: the GFP signal change (wild-type ribosome) is -0.718% (inactive), the OD600 change was 1.84% and the RFP signal change is -0.00025%.
The matching figures for `COc1ccc2c3c(n(C)c2c1)[C@@H](CO)NCC31CCN(CC2CC2)CC1`: 8.18% (inactive), 22.6% and -3.19%.
The matching figures for `C[C@@H]1CN([C@H](C)CO)C(=O)c2cc(NC(=O)Cn3cnnn3)ccc2O[C@@H]1CN(C)Cc1ccc(C(F)(F)F)cc1`: -1.05% (inactive), -5.5% and -0.189%.
The matching figures for `COc1ccccc1-c1n[nH]nc1C1=CC(=O)CC(C)(C)C1`: -4.29% (inactive), -12.1% and -0.515%.
On to `CS(=O)(=O)N1CCCCN2[C@@H](CO)[C@@H](c3ccc(Br)cc3)[C@@H]2C1`, for which the GFP signal change (wild-type ribosome) is 5.32% (inactive), the OD600 change was 1.18% and the RFP signal change is 3.67%.
In the case of `S=c1[nH]nc(-c2cccs2)n1/N=C/c1cn(-c2ccccc2)nc1-c1ccc(Cl)cc1`, the GFP signal change (wild-type ribosome) is 5.75% (inactive), the OD600 change is 18.1% and the RFP signal change is 0.386%.
Consider `CO[C@H]1CN(C)C(=O)c2ccc(NC(=O)CC(F)(F)F)cc2OC[C@@H](C)N(C(=O)c2ccccc2F)C[C@@H]1C`, for which the GFP signal change (wild-type ribosome) was 3.23% (inactive), the OD600 change was determined as 1.55% and the RFP signal change was 3.46%.
On the same counts, the results for `CC(C)NC(=O)Nc1ccc2c(c1)C(=O)N([C@@H](C)CO)C[C@H](C)[C@H](CN(C)C(=O)Nc1ccc(F)cc1)OCCCC[C@@H](C)O2` are 9.43% (inactive), 11.5% and -1.2%.
Turning to `C[C@@H]1CN([C@@H](C)CO)C(=O)CCCn2nncc2CO[C@H]1CN(C)C(=O)Nc1ccc(C(F)(F)F)cc1`, the GFP signal change (wild-type ribosome) is -16.6% (active) and -54% (inactive); the OD600 change was -10.2% and -56.3%; the RFP signal change is 5.18% and -10.9%.
As to `CC(C)(C)C1CCC(=NNC(=O)c2cc(-c3ccccc3)n[nH]2)CC1` (stereo not given), the GFP signal change (wild-type ribosome) is -8.44% (inactive), the OD600 change was 6.81% and the RFP signal change is -1.93%.
On the same counts, the results for `COCC#Cc1ccc2c(c1)O[C@H](CN(C)C(=O)CC1CC1)[C@@H](C)CN([C@@H](C)CO)S2(=O)=O` are 1.22% (inactive), 3.88% and -1.84%.
The matching figures for `CCOCCCNC(=O)C1(O)c2cc(Br)ccc2NC(=O)N1c1ccc(C)c(C)c1` (stereo not given): 4.8% (inactive), 3.91% and 0.676%.
On the same counts, the results for `CO[C@@H]1CN(C)C(=O)c2ccc(NC(=O)NC(C)C)cc2OC[C@@H](C)N(C)C[C@H]1C` are 2.58% (inactive), 9.18% and 2.18%.
Regarding `Cc1ccc(S(=O)(=O)NCCCn2ccnc2)cc1C(=O)NC(C)C`, the GFP signal change (wild-type ribosome) is 10.7% (inactive), the OD600 change came out at 7.94% and the RFP signal change came to -1.51%.
For `C[C@@H]1CN([C@@H](C)CO)C(=O)CCCn2nncc2CO[C@H]1CN(C)Cc1ccc(C(F)(F)F)cc1`, the GFP signal change (wild-type ribosome) is -3.59% (inactive) and 7.37% (inactive); the OD600 change was -1.83% and 9.18%; the RFP signal change was 2.44% and -0.538%.
As to `COc1ccccc1NC(=S)N1CCN(C(c2ccccc2)c2ccccc2)CC1`, the GFP signal change (wild-type ribosome) is 5.66% (inactive), the OD600 change is 0.74% and the RFP signal change is -6.29%.
On the same counts, the results for `CCc1c(N=O)c(-c2ccccc2)n(O)[n+]1[O-]` are -18.1% (active), 0.75% and -2.88%.
On the same counts, the results for `C[C@@H](O)C#Cc1ccc([C@H]2[C@H]3CN(C(=O)c4ccc5c(c4)OCO5)CCCCN3[C@H]2CO)cc1` are 3.47% (inactive), -9% and 2.17%.
The matching figures for `CCCNC(=O)N(C)C[C@H]1Oc2ncc(-c3ccccc3F)cc2C(=O)N([C@@H](C)CO)C[C@H]1C`: -0.164% (inactive), 9.97% and 0.69%.
With `C[C@H]1CN([C@@H](C)CO)C(=O)CCCn2nncc2CO[C@@H]1CN(C)C(=O)Nc1ccc(N2CCN(C)CC2)cc1`, the GFP signal change (wild-type ribosome) is 22.4% (inactive) and -1.77% (inactive); the OD600 change is 13.6% and 7.97%; the RFP signal change is 3.72% and -0.742%.
Regarding `CC(C)(C)c1ccc(Oc2ccc(N)cc2)cc1`, the GFP signal change (wild-type ribosome) is -34% (active), the OD600 change was -27.1% and the RFP signal change was -4.06%.
For the compound `Cc1nc2ccccc2nc1N/N=C/c1ccc(O)cc1O`, the GFP signal change (wild-type ribosome) is -17.1% (active), the OD600 change is -1% and the RFP signal change is 6.07%.
